# An excerpt weighted towards active compounds, which were near 21% of everything screened.
# CHX counter: counter-screen hit for Shiga toxin inhibitors, cycloheximide. cell reporter, cycloheximide protein synthesis inhibition counterscreen. max response, %. hit rate 12% among 300,000; in the data active = max response mostly above about 13%, no sharp cut-off; inactive = mostly below about 14%; also: read at 38.3 µM for the half of the compounds with a filed dose; 0% is about no effect
# HCMV inh: inhibitors of human cytomegalovirus | HFF cells, HCMV-luciferase reporter, 72 h; active compounds read low | activity change, negative = inhibition, % at 57.5 µM | hit rate 4.5% among 410,000; in the data active = activity change below about -60%; inconclusive = no clear call, values can overlap the other calls; inactive = above about -39%; also: % is scaled to controls: 0 for no effect and ±100 for the full control effect
#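 Two compound doses tested in HFFs infected with HCMV-luciferase, MOI 1 PFU/cell, 72 h at 37C. Lysate luminescence read with OneGlo; data normalized against buffer-only and 10uM Salinomycin inhibitor controls.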
# Pf growth 96h: P. falciparum growth inhibition at 96 hours. P. falciparum luciferase reporter growth, 96 h. Potency, µM (top dose mostly 28.7 µM), for inactives: at the highest dose activity change, negative = inhibition, usual class: inhibitors. hit rate 6.9% among 320,000. AID 504834; also: potency is read from the fitted curve at half-maximal effect; % is scaled to controls: 0 for no effect and ±100 for the full control effect
#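 Compounds incubated with erythrocytes infected by luciferase-expressing P. falciparum (2% hematocrit, 0.05% parasitemia final) for 96 hours, 37 C in 5% CO2. Growth inhibition scored as decreased luciferase luminescence.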
# Shiga inhibitor: Shiga toxin inhibition | Vero cells, Shiga toxin protein synthesis inhibition reporter | inhibition, % at 38.7 µM | hit rate 9.2% among 290,000 | AID 2315; in the data active = inhibition mostly above about 28%, no sharp cut-off; inactive = mostly below about 43%; also: 0% is about no effect
# HCV inhibitor: blocks hepatitis C virus. Huh7.5.1 HCVcc-Cre infection, luciferase reporter, 44 h. Potency, µM (titrated, usually from 41.8 µM), for the others: at the highest dose activity change, negative = inhibition, most hits filed as inhibitors. hit rate 3.4% among 340,000; also: potency is read from the fitted curve at half-maximal effect; % is scaled to controls: 0 for no effect and ±100 for the full control effect
#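 Reporter virus HCVcc-Cre (~0.5 moi) infects cells exposed to compound; seeding density 1,000 cells/well with 4 h settling beforehand. Luminescence, 15 sec read, taken 44 h post-infection following a 15 min RT substrate incubation.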
# Pf growth 48h: P. falciparum growth inhibition at 48 hours (one generation); P. falciparum luciferase growth in erythrocytes, 48 h; Potency, µM (highest dose often 28.7 µM), inactives show at the highest dose activity change, negative = inhibition, actives largely listed as inhibitors; hit rate 5.9% among 310,000; also: potency is read from the fitted curve at half-maximal effect; % is scaled to controls: 0 for no effect and ±100 for the full control effect
#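 Luminescence readout; reporter = integrated firefly luciferase in P. falciparum. RBC culture at 2% hematocrit, 0.1% parasitemia final, 37 C/5% CO2; decreased signal taken as growth inhibition.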
# The depositor's hits bear a star; ? = inconclusive; nt = no result given; + = active, no number. Unless noted, calls follow the shape of the dose curve; as a rule, active = well fitted inhibition curve with a large enough effect; inconclusive = small, poorly fitted or top-dose-only effect, or another doubt; inactive = no such curve, though single readings can be large or run the other way.
SMILES,CHX counter,HCMV inh,Pf growth 96h,Shiga inhibitor,HCV inhibitor,Pf growth 48h
O=C(NC1CCCC1)C(c1ccco1)N1CCN(c2c(Cl)cncc2Cl)CC1 (stereo unspecified),nt,-12,nt,nt,nt,nt
CCc1ccccc1NC(=O)C(CC)Oc1ccccc1-c1nnc(-c2ccccc2)o1 (stereo unspecified),nt,14,nt,nt,nt,nt
CCOc1ccc2nc(SCC(=O)NCc3ccc(OC)cc3)[nH]c2c1,21,-25,-10%,63*,1%,-8%
COc1ccc(-c2cc(C(=O)N3CCOCC3)no2)cc1,30*,9,-13%,49,-8%,157%
COc1cc(/C=N/Nc2ccc(Cl)cc2)ccc1OC(=O)c1cccs1,16*,22,-18%,14,-1%,2%
O=C(CCCC(=O)OCC(=O)c1ccc(Cl)cc1)NC1CCCCC1,6,-13,12µM*,14,20%,23%
Cc1cccc(CC(=O)NC2CC(=O)N(c3cccc(F)c3)C2)c1 (stereo unspecified),nt,14,nt,nt,nt,nt
Cc1cccc(C)c1OCC(=O)Nc1cccc(S(=O)(=O)N2CCCCCC2)c1,nt,18,nt,nt,nt,nt
O=C1OC(CO)CN1Cc1ccccc1 (stereo unspecified),-3,?,7%,-7,34%,nt
COC(=O)Cn1cnc2c(oc3ccccc32)c1=O,36*,nt,47%,41*,21%,46%
CCOc1ccc(N(CC(=O)N2CCCCCC2)S(=O)(=O)c2ccc(C)cc2)cc1,4,?,?,42,11%,?
CC(C)(C)C(=O)Nc1ccc(C(=O)N/N=C/c2ccccc2OC(=O)c2ccccc2)cc1,4,-35,4.1µM*,-15,?,?
COc1cc(/C=N/NC(N)=S)cc(Br)c1OCc1ccccc1F,5,?,23%,9,8.9µM*,14%
CN1CCC(Nc2nc(Br)cnc2N)CC1,nt,10,nt,nt,nt,nt
CC(=O)Oc1ccc(/C=C(\NC(=O)c2ccco2)C(=O)NCc2ccco2)cc1,1,-3,18%,-6,17%,24%
CCOC(=O)N1CCN(C(=O)/C(=C/c2cccs2)NC(=O)c2ccc(OC)c(OC)c2)CC1,-7,?,20%,-9,19%,?
CSc1ccc(/C=N/N2CCN(C)CC2)cc1,29*,127,68%,72,11%,341%
COc1ccccc1C(=O)N/C(=C\c1cn(S(=O)(=O)N(C)C)c2ccccc12)C(=O)N1CCCC1,-8,?,7%,-4,-17%,?
O=C(/C=C/c1ccc([N+](=O)[O-])cc1)Nc1ncc([N+](=O)[O-])s1,34*,-113*,2%,95*,11µM*,-61%
O=C(CCn1cnc2onc(-c3ccc(F)cc3)c2c1=O)N1CCN(c2ccccc2)CC1,nt,-11,nt,nt,nt,nt
O=C(CN1C(=O)NC2(CCCc3ccccc32)C1=O)c1ccccc1F (stereo unspecified),nt,34,nt,nt,-27%,nt
Cc1nc2ccccc2c2oc(C(=O)Nc3ccc(C(C)C)cc3)cc12,0,-68*,2%,10,?,?
COc1ccc2c(c1)c(CC(=O)Nc1nnc(C3CC3)s1)c(C)n2C(=O)c1ccc(Cl)cc1,8,-76*,?,-7,14%,?
CC(=O)c1ccc(-c2nc3c4ccccc4ccn3c2C(C)=O)o1,16,-65*,23%,-36,-5%,-15%
CCCOC(=O)Nc1nc2ccccc2o1,26*,31,126%,144*,18%,130%
SMILES,CHX counter,HCMV inh,Pf growth 96h,Shiga inhibitor,HCV inhibitor,Pf growth 48h
O=C(c1ccc(Cl)cc1)c1ccc(Oc2cc(NN3CCCCC3)c([N+](=O)[O-])cc2[N+](=O)[O-])cc1,-3,-3,-7%,-2,7%,-8%
Cc1cc(C(=O)Cn2nnc(-c3ccc(Cl)cc3)n2)c(C)n1-c1ccccc1,1,?,20%,-12,8%,14%
COc1ccc(Nc2nc3ccccc3nc2C)cc1,2,-4,2%,10,?,-10%
Nc1c(C(=O)CSc2nnc(N3CCOCC3)n2-c2cccc(F)c2)c(=O)[nH]c(=O)n1C1CC1,nt,71,?,nt,11%,?
COc1ccc(N(CC(=O)NC2CCCCC2)C(=O)CNC(=O)c2ccco2)cc1,-5,-11,44%,-8,2%,1%
CCCCn1c(N)c(N(CC(C)C)C(=O)c2cc(-c3ccco3)nc3ccccc23)c(=O)[nH]c1=O,nt,-12,13%,nt,6%,?
Cc1cccc(N=Nc2c(C)nn(-c3ccccc3)c2N)c1C,77*,2,53%,72*,?,122%
CCCCn1c(SCC(=O)NCc2ccc(OC)c(C(=O)O)c2)nc2cc(S(N)(=O)=O)ccc21,1,-15,-4%,-4,19%,-13%
C/C=C/c1ccc(OCC(O)CNCCc2ccc(OC)cc2)c(OC)c1 (stereo unspecified),-2,?,?,-3,?,?
CCOc1ccccc1CN1CCNC(=O)C1CC(=O)NCc1cc(C)n(C)n1 (stereo unspecified),-2,-4,2.1µM*,7,15%,-10%
OCC(O)/C=N/Nc1nc2ccccc2s1 (stereo unspecified),6,69,?,48*,3%,69%
O=C(c1ccc2c(c1)CCCC2)N1CCN(c2nc3c(F)cccc3s2)CC1,nt,14,nt,nt,nt,nt
CCCOc1ccc(C(=O)N2CC3(CC(c4cccc(NC(=O)[C@@H]5CCC(=O)N5)c4)=NO3)C[C@H]2C(=O)NC2(C(N)=O)CC2)cc1 (stereo partly specified),-2,-64*,7%,-8,2%,19%
COc1ccc(OC)c(C2=NNC(=NCc3ccc4c(c3)OCO4)SC2)c1,-2,?,?,-7,?,-13%
CCCc1nn2c(=O)cc(COc3ccc(NC(=O)c4ccco4)cc3)nc2s1,1,?,?,-4,7%,21%
Cc1cc(NC(=O)c2ccccc2Cl)no1,54*,71,nt,+,14%,172%
Fc1ccc(Nc2ccc3ccccc3n2)c(F)c1,13,48,225%,28,-7%,256%
CC(C)(C)NCCOc1ccc2ccccc2c1,4,-5,32%,-6,-18%,5%
O=C(CN1CCC(NC(=O)c2ccccc2)CC1)NCc1ccccc1F,-3,37,5.9µM*,0,14%,?
COc1ccc(N2CCN(Cc3cc(=O)oc4cc(-c5ccccc5)c(O)cc34)CC2)cc1,-4,-80*,2.9µM*,16,-10%,1.9µM*
CC(C)N(Cc1ccccc1)C(=O)CCS(=O)(=O)c1ccc2c(c1)oc(=O)n2C,-4,3,?,-3,12%,-18%
CCN1CCN(c2cc(C)c3cc(NC(=S)NCCCN4CCc5ccccc5C4)ccc3n2)CC1,-11,?,?,27,8.9µM*,7.4µM*
CC(=O)c1cccc(N(CC(=O)NC2CCCCC2)C(=O)CNC(=O)c2cccs2)c1,0,-23,13%,-8,2%,-7%
Cc1ccc(NS(=O)(=O)c2cc(C(=O)Nc3cccnc3)ccc2C)cc1,-3,11,?,13,nt,?
COc1ccc(C2CC(=O)Nc3c2c(=O)n(C)c2nc4ccccc4n32)cc1 (stereo unspecified),nt,18,nt,nt,nt,nt
